These results are taken from PubChem BioAssay (EPA / NIEHS).

The term AC50 denotes the concentration giving half of the maximal activity seen.

The source made the active and inactive calls. How the source made its calls: active means hit-call score of the fitted dose curve at least 0.9, where 1 is the maximum; inactive means score below 0.9.

Conditions in all cases: mRNA level, 48 h; actives raise or lower the signal
Read-out in test [1]: Alkaline Phosphatase, Placental (ALPP) gene, ALPP (gene 250)
The test can be described thus: LTEA_HepaRG_ALPP: Life Technologies and Expression Analysis (LTEA) Assay for Alkaline Phosphatase, Placental (ALPP) gene using HepaRG (AID 2283468).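 On AC50: differentiated human HepaRG liver cells in serum-free induction medium.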 Summed up: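 ALPP transcript level, measured by qRT-PCR and normalized to three housekeeping genes (ACTB, GAPDH, POLR2A), after 48 h dosing of differentiated HepaRG in serum-free induction medium. Top concentration 100 uM with half-log dilutions (8 points, 0.5% DMSO, duplicates); bidirectional fitting relative to DMSO.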

Read-out in test [2]: Bcl-2 (BAD) gene, BAD (gene 572)
Briefly: LTEA_HepaRG_BAD: Life Technologies and Expression Analysis (LTEA) Assay for Bcl-2 (BAD) gene using HepaRG (AID 2283469). Summed up: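 Read-out: qRT-PCR of BAD mRNA, normalized to three housekeeping genes. Human HepaRG cultures got 48 h chemical exposure in 0.5% DMSO, duplicate eight-point half-log series topping at 100 uM. Gain or loss of signal fitted versus DMSO vehicle.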

Read-out in test [3]: Bcl-2 (BAX) gene, BAX (gene 581)
The test can be described thus: LTEA_HepaRG_BAX: Life Technologies and Expression Analysis (LTEA) Assay for Bcl-2 (BAX) gene using HepaRG (AID 2283470). Summed up:
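Human HepaRG cells treated in duplicate for 48 h across eight concentrations (max 100 uM, 0.5% DMSO); BAX expression measured by qRT-PCR.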

Read-out in test [4]: adenosine kinase (ADK) gene, ADK (gene 132)
The test can be described thus: LTEA_HepaRG_ADK: Life Technologies and Expression Analysis (LTEA) Assay for adenosine kinase (ADK) gene using HepaRG (AID 2283471). Summed up: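 Read-out is ADK transcript level measured by qRT-PCR and normalised to three housekeeping genes. Cells are human HepaRG, dosed for 48 h at up to 100 uM in 0.5% DMSO. Gain or loss of signal is fitted against DMSO controls.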

Read-out in test [5]: Alpha-fetoprotein (AFP) gene, AFP (gene 174)
The test can be described thus: LTEA_HepaRG_AFP: Life Technologies and Expression Analysis (LTEA) Assay for Alpha-fetoprotein (AFP) gene using HepaRG (AID 2283472). Summed up: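 Measures AFP mRNA change in HepaRG after 48 h chemical exposure (8 half-log concentrations, highest 100 uM, 0.5% DMSO). Fold change relative to DMSO, fitted in both directions.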

Read-out in a further test: BCL2L11 (gene 10018)
The test can be described thus: LTEA_HepaRG_BCL2L11: Life Technologies and Expression Analysis (LTEA) Assay for Bcl-2 (BCL2L11) gene using HepaRG (AID 2283473). Summed up: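 BCL2L11 transcript levels are measured by Fluidigm qRT-PCR, normalized to three housekeeping genes. HepaRG cultures were plated 48 h, then treated 48 h with test chemical (top 100 uM, half-log, 0.5% DMSO vehicle); curves were fitted bidirectionally against DMSO.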

Read-out in test [6]: Apolipoprotein A-V (APOA5) gene, APOA5 (gene 116519)
Briefly: LTEA_HepaRG_APOA5: Life Technologies and Expression Analysis (LTEA) Assay for Apolipoprotein A-V (APOA5) gene using HepaRG (AID 2283474). Summed up:
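APOA5 transcript levels were quantified by qRT-PCR, normalized to three housekeeping genes, after 48 h chemical treatment of HepaRG cells (8 points, 100 uM maximum, half-log steps, 0.5% DMSO). Curves fitted in both directions against vehicle.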

Read-out in test [7]: Apoptosis regulator Bcl-2 (Homo sapiens) (UniProt P10415)
The test can be described thus: LTEA_HepaRG_BCL2: Life Technologies and Expression Analysis (LTEA) Assay for Bcl-2 gene using HepaRG (AID 2283475).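 Further: BCL2 transcript by TaqMan qRT-PCR normalised to ACTB GAPDH and POLR2A.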 Summed up:
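Each chemical was tested in duplicate on HepaRG cultures held in serum-free induction medium for 48 h, highest concentration 100 uM with half-log dilutions. Transcript levels came from multiplexed qRT-PCR, normalised to housekeeping genes; activity was scored in either direction relative to DMSO.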

Read-out in test [8]: Bcl-2 (BID) gene, BID (gene 637)
Briefly: LTEA_HepaRG_BID: Life Technologies and Expression Analysis (LTEA) Assay for Bcl-2 (BID) gene using HepaRG (AID 2283476). Summed up:
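Assay used HepaRG hepatic cells treated 48 h in serum-free medium with half-log dilutions from 100 uM. Endpoint: BID mRNA, qRT-PCR, normalized to ACTB/GAPDH/POLR2A.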

Read-out in the next test: Caspase-3 (Homo sapiens) (UniProt P42574)
The test can be described thus: LTEA_HepaRG_CASP3: Life Technologies and Expression Analysis (LTEA) Assay for cysteine-aspartic acid protease (CASP3) using HepaRG (AID 2283477). Summed up:
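Expression of CASP3 was quantified by TaqMan qRT-PCR against three housekeeping genes (ACTB, GAPDH, POLR2A), bidirectionally versus 0.5% DMSO. HepaRG cultures received compounds in duplicate, top 100 uM with half-log steps, for 48 h in serum-free induction medium.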

Apoptosis regulator Bcl-2 (Homo sapiens), sequence (P10415 whole entry, looked up): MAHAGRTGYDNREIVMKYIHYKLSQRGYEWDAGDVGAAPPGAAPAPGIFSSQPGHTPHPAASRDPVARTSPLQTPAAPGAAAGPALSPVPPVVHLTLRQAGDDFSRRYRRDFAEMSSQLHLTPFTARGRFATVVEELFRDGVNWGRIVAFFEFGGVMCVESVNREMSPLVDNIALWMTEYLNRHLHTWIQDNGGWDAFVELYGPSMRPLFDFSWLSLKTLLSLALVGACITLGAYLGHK
Caspase-3 (Homo sapiens), sequence (P42574 whole entry, looked up): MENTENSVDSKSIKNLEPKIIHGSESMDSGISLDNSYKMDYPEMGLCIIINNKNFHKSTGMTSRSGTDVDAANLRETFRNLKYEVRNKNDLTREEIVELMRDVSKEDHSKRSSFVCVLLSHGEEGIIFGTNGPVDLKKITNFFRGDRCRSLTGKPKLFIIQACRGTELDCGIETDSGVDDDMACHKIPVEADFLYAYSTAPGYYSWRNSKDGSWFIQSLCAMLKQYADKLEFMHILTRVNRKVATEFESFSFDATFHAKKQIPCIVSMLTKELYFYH

For the molecule `CC(C)c1cccc(C(C)C)c1NC(=O)NS(=O)(=O)c1cc(C(C)(C)O)co1`, the result (in test [1]; in [2]; in test [3]; in test [4]; in [5]; in the test with BCL2L11 (gene 10018)) was inactive. Further, the molecule was called inactive (in test [6]; in test [7]; in test [8]; with Caspase-3 (Homo sapiens)).
Turning to `O=[Si]=O`, the result (in test [1]; in [2]; in test [3]; in test [4]; in test [5]; with BCL2L11 (gene 10018)) was inactive. The result (in test [6]; in test [7]; in [8]; in the test with Caspase-3 (Homo sapiens)) was inactive.
With `CC(=O)O[C@]1(C(C)=O)CC[C@H]2[C@@H]3C=C(Cl)C4=CC(=O)[C@@H]5C[C@@H]5[C@]4(C)[C@H]3CC[C@@]21C`, the molecule was called inactive (in test [1]; in test [2]; in test [4]; with BCL2L11 (gene 10018); in [7]; in [8]). In the test with Caspase-3 (Homo sapiens), the molecule was classed as inactive. Also, the AC50 in test [3] is 50 µM (active); in test [5], 50 µM (active); in [6], 84.3 µM (active).
With `CC1(C)C(=O)NC(=O)N1CO`, the call (in [1]; in test [2]; in test [3]; in test [4]; in test [5]; with BCL2L11 (gene 10018)) was inactive. In addition, the call (in test [6]; in [7]; in [8]; in the test with Caspase-3 (Homo sapiens)) was inactive.
As to `C/C=C/c1ccc(OC)cc1`, the outcome (in [1]; in test [2]; in test [3]; in [4]; in test [5]; with BCL2L11 (gene 10018)) was inactive. The result (in test [6]; in test [7]; in [8]; in the test with Caspase-3 (Homo sapiens)) was inactive.
Consider `COC(=O)CCCC(=O)OC`, for which the call (in [1]; in [2]; in [3]; in [4]; in [5]; with BCL2L11 (gene 10018)) was inactive. The call (in test [6]; in test [7]; in test [8]; with Caspase-3 (Homo sapiens)) was inactive.
As for `Nc1nc(=S)c2[nH]cnc2[nH]1`, the call (in test [1]; in [2]; in test [4]; with BCL2L11 (gene 10018); in [7]; in test [8]) was inactive. The molecule was called inactive with Caspase-3 (Homo sapiens). Also, the concentration at half-maximal activity (AC50) in test [3] is 3.39 µM (active); in [5] it was 6.35 µM (active); in [6] it was 3.48 µM (active).
Take `Cn1cnc2c1c(=O)[nH]c(=O)n2C`: the molecule was called inactive (in test [1]; in [2]; in test [3]; in test [4]; in test [5]; with BCL2L11 (gene 10018)). Besides, the result (in [6]; in test [7]; in test [8]; in the test with Caspase-3 (Homo sapiens)) was inactive.
In the case of `CC(=O)O`, the call (in test [1]; in test [2]; in [3]; in test [4]; in test [5]; with BCL2L11 (gene 10018)) was inactive. The molecule was called inactive (in test [6]; in [7]; in test [8]; with Caspase-3 (Homo sapiens)).
In the case of `O=C1OC(c2ccc(O)cc2)(c2ccc(O)cc2)c2ccccc21`, the call (in test [1]; in test [2]; in test [3]; in test [4]; with BCL2L11 (gene 10018); in test [6]) was inactive. Further, the outcome (in test [8]; with Caspase-3 (Homo sapiens)) was inactive. For the same molecule, the half-maximal activity concentration (AC50) is 77.4 µM (active) in test [5] and 50 µM (active) in [7].
Turning to `CCCCCCCCCC[N+](C)(C)[O-]`, the molecule was classed as inactive (in test [1]; in test [2]; in [3]; in [4]; in [5]; in the test with BCL2L11 (gene 10018)). Besides, the result (in [6]; in [7]; in test [8]; in the test with Caspase-3 (Homo sapiens)) was inactive.
Regarding `CC(COCC(C)OC(=O)c1ccccc1)OC(=O)c1ccccc1` (stereo not given), the result (in test [1]; in [2]; in test [3]; in test [4]; in test [5]; with BCL2L11 (gene 10018)) was inactive. Further, the result (in test [6]; in [7]; in test [8]; in the test with Caspase-3 (Homo sapiens)) was inactive.
As to `COc1ccc(C(=O)Nc2nc3ccccc3c(NCc3ccccc3)c2C#N)cc1`, the molecule was called inactive in test [1], in test [2], in [3], in test [4], in [6] and in [7]. Also, the call (in test [8]; in the test with Caspase-3 (Homo sapiens)) was inactive. In addition, the half-maximal activity concentration (AC50) in test [5] is 21.7 µM (active); in the test with BCL2L11 (gene 10018), 10.8 µM (active).
With `O=C(N[C@@H](c1ccccc1)[C@@H]1CCCCN1)c1cccc(C(F)(F)F)c1Cl`, the AC50 is 10.8 µM (active) in test [1]; 78.2 µM (active) in test [4]; 25.5 µM (active) in [5]; 85.7 µM (active) in the test with BCL2L11 (gene 10018); 50 µM (active) with Caspase-3 (Homo sapiens). In addition, the molecule was classed as inactive in test [2], in [3], in test [6], in test [7] and in [8].
For `Oc1ccc(O)cc1`, the molecule was classed as inactive (in test [1]; in test [2]; in test [3]; in [4]; in [5]; with BCL2L11 (gene 10018)). The molecule was called inactive (in test [6]; in test [7]; in test [8]; with Caspase-3 (Homo sapiens)).
As to `C=CCc1ccc(OC)c(OC)c1`, the result (in test [1]; in [2]; in test [3]; in test [4]; in test [5]; with BCL2L11 (gene 10018)) was inactive. In addition, the call (in [6]; in [7]; in the test with Caspase-3 (Homo sapiens)) was inactive. Moreover, the concentration at half-maximal activity (AC50) in [8] is 9.92 µM (active).
For the molecule `Oc1ccccc1O`, the outcome (in test [1]; in test [2]; in [3]; in test [4]; in test [5]; in the test with BCL2L11 (gene 10018)) was inactive. Also, the result (in test [6]; in test [7]; in test [8]; with Caspase-3 (Homo sapiens)) was inactive.
For the molecule `NC1CCCCC1`, the result (in test [1]; in [2]; in test [3]; in [4]; in test [5]; with BCL2L11 (gene 10018)) was inactive. The outcome (in [6]; in test [7]; in test [8]; with Caspase-3 (Homo sapiens)) was inactive.
`CSc1ccc(Oc2ccc(S(N)(=O)=O)cc2CN(C)C)cc1C`: the AC50 in test [1] was 54.5 µM (active); in test [5] it was 75 µM (active). The outcome (in test [2]; in [3]; in [4]; with BCL2L11 (gene 10018); in test [6]; in test [7]) was inactive. The call (in [8]; in the test with Caspase-3 (Homo sapiens)) was inactive.
On to `O=C1CCCCC1`, for which the call (in test [1]; in [2]; in test [3]; in test [4]; in test [5]; with BCL2L11 (gene 10018)) was inactive. Moreover, the call (in test [6]; in test [7]; in test [8]; with Caspase-3 (Homo sapiens)) was inactive.
Take `OCC(O)CO`: the call (in test [1]; in [2]; in test [3]; in [4]; in [5]; with BCL2L11 (gene 10018)) was inactive. Further, the call (in [6]; in test [7]; in test [8]; with Caspase-3 (Homo sapiens)) was inactive.
For `CO[C@@H]1COCC[C@@H]1N[C@@H]1CC[C@@](C(=O)N2CCc3ncc(C(F)(F)F)cc3C2)(C(C)C)C1`, the molecule was called inactive (in test [1]; in [2]; in test [3]; in test [4]; in [5]; with BCL2L11 (gene 10018)). The molecule was classed as inactive (in test [6]; in test [7]; in test [8]; in the test with Caspase-3 (Homo sapiens)).
